For eight molecules, growth results are on record in PubChem BioAssay (NCI).

Among the test systems are HCT-15 colon; HT29 colon; SNB-75 CNS; SNB-19 CNS; U251 CNS; PC-3 prostate; SK-MEL-5 melanoma; UACC-62 melanoma; LOX IMVI melanoma; SK-MEL-28 melanoma; SK-MEL-2 melanoma; EKVX NSCLC; SN12C renal; UO-31 renal; TK-10 renal; ACHN renal; CAKI-1 renal; A498 renal; CCRF-CEM leukemia; MOLT-4 leukemia.
Assay in all cases: NCI-60 one-dose screen, 48 h (100 = growth as untreated, 0 = no growth, -100 = all killed)
Details in all cases: 10 µM unless noted

This is part of a sample that, as a whole, favours compounds with a hit. Of some 83,000 tested, about 20% had one in any assay.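 A percent growth of 40 corresponds to 60% growth inhibition; 0 means no net growth; -100 means all cells died. Active threshold: below 10.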 A number with no mark means an inactive call. Calls of active or inactive are those of the source.

In the case of `O=C(c1c[nH]c2ccccc12)C(Sc1nc2ccccc2c(=O)[nH]1)c1ccccc1` (stereo not given), the growth in the test on HCT-15 colon was 104%; in the test on HT29 colon it was 71.3%; with SNB-75 CNS, 90.6%; in the test on SNB-19 CNS, 102%; in the test with U251 CNS it was 101%; in the test on PC-3 prostate it was 94.1%. The growth was 99.8% with SK-MEL-5 melanoma; 102% in the test with UACC-62 melanoma; 95.3% in the test with LOX IMVI melanoma; 117% in the test with SK-MEL-28 melanoma; 72.2% in the test with SK-MEL-2 melanoma; 91.2% with EKVX NSCLC. In addition, the growth is 98.5% in the test on SN12C renal; 81.8% in the test with UO-31 renal; 97.6% in the test on TK-10 renal; 97.9% with ACHN renal; 108% with CAKI-1 renal; 106% in the test with A498 renal. The growth with CCRF-CEM leukemia and in the test on MOLT-4 leukemia was 99.8% in each case.
As to `C=C1C(=O)O[C@H]2[C@H]1CC/C(Cn1cc(-c3ccccc3C(F)(F)F)nn1)=C\CC[C@@]1(C)O[C@@H]21`, the growth with HCT-15 colon is -70.7% (active); in the test with HT29 colon it was -85.3% (active); in the test with SNB-75 CNS, 35.1%; in the test with SNB-19 CNS it was 53.3%; in the test with U251 CNS, 13.1%; with PC-3 prostate it was -31.1% (active). Further, the growth with SK-MEL-5 melanoma was 14.5%; with UACC-62 melanoma, -61.8% (active); with LOX IMVI melanoma, -91.7% (active); in the test with SK-MEL-28 melanoma it was -58.9% (active); with SK-MEL-2 melanoma, -42.2% (active); in the test with EKVX NSCLC it was -78.6% (active). Besides, the growth is -35.3% (active) in the test with SN12C renal; -94.5% (active) in the test on UO-31 renal; -50.1% (active) with TK-10 renal; -85.4% (active) in the test on ACHN renal; -48.8% (active) with CAKI-1 renal; 25.9% with A498 renal. The growth was -28.5% (active) with CCRF-CEM leukemia and -11.7% (active) with MOLT-4 leukemia.
As to `O=S(=O)(NCCNc1cc(-c2cn(-c3ccccc3)nc2-c2ccccc2)ccn1)c1cccc2ccccc12`, the growth in the test with HCT-15 colon is 43.4%; in the test on HT29 colon, 23.6%; in the test with SNB-75 CNS it was 59%; with SNB-19 CNS, 67%; in the test on U251 CNS it was 53.3%; in the test on PC-3 prostate, 15.3%. Besides, the growth with SK-MEL-5 melanoma is 26.5%; with UACC-62 melanoma, 56.5%; in the test on LOX IMVI melanoma it was 45.8%; with SK-MEL-28 melanoma, 62.9%; with SK-MEL-2 melanoma it was 89.5%; in the test with EKVX NSCLC, 36.5%. Moreover, the growth is 58.9% with SN12C renal; 22.3% in the test with UO-31 renal; 66.8% with TK-10 renal; 51.7% in the test with ACHN renal; 49.8% in the test with CAKI-1 renal; 72.5% in the test on A498 renal. Further, the growth is 83.5% in the test on CCRF-CEM leukemia and 28.4% in the test on MOLT-4 leukemia.
In the case of `CC(Br)C(Br)c1cc2c(cc1Br)OCO2` (stereo not given), the growth in the test on HCT-15 colon was 101%; in the test on HT29 colon, 96%; in the test on SNB-75 CNS, 78.2%; in the test on SNB-19 CNS it was 111%; with U251 CNS, 93.1%; in the test on PC-3 prostate it was 79.2%. The growth was 104% in the test on SK-MEL-5 melanoma; 108% with UACC-62 melanoma; 96.2% in the test on LOX IMVI melanoma; 105% with SK-MEL-28 melanoma; 91.4% with SK-MEL-2 melanoma; 93.8% in the test with EKVX NSCLC. Also, the growth with SN12C renal was 110%; in the test on UO-31 renal, 90.7%; with TK-10 renal, 96.6%; in the test on ACHN renal it was 93.2%; in the test on CAKI-1 renal, 84%; in the test with A498 renal, 99.3%. Besides, the growth with CCRF-CEM leukemia is 99.6%; in the test on MOLT-4 leukemia it was 94.7%.
As for `CCC(=O)Nc1ccccc1C#C/C=C\C#Cc1ccccc1SC`, the growth in the test on HCT-15 colon is 43.9%; in the test with HT29 colon, 29.6%; in the test with SNB-75 CNS it was 60.6%; in the test with SNB-19 CNS, 79.3%; with U251 CNS, 48.9%; in the test on PC-3 prostate, 51.9%. Further, the growth was 23.8% in the test on SK-MEL-5 melanoma; 40.1% with UACC-62 melanoma; 57.9% in the test on LOX IMVI melanoma; 81.2% in the test with SK-MEL-28 melanoma; 28% with SK-MEL-2 melanoma; 65.6% in the test with EKVX NSCLC. For the same molecule, the growth was 82.1% with SN12C renal; 21.5% in the test on UO-31 renal; 71.5% in the test on TK-10 renal; 77.7% in the test on ACHN renal; 70.6% in the test with CAKI-1 renal; 59.9% with A498 renal. For the same molecule, the growth is 26.9% in the test on CCRF-CEM leukemia and 40.7% in the test with MOLT-4 leukemia.
`COc1ccc(OC)c(NC(=O)c2cc(S(=O)(=O)N3CCc4ccccc43)ccc2OC)c1`: the growth is 107% in the test with HCT-15 colon; 76.7% in the test on HT29 colon; 85.1% with SNB-75 CNS; 75.9% with SNB-19 CNS; 92.1% with U251 CNS; 88.5% with PC-3 prostate. The growth was 67.6% in the test with SK-MEL-5 melanoma; 79.2% in the test on UACC-62 melanoma; 94.7% in the test with LOX IMVI melanoma; 131% in the test on SK-MEL-28 melanoma; 36.4% in the test with SK-MEL-2 melanoma; 94.9% in the test with EKVX NSCLC. Further, the growth in the test on SN12C renal was 95%; in the test with UO-31 renal, 42.2%; in the test on TK-10 renal, 91.9%; with ACHN renal it was 93.3%; in the test on CAKI-1 renal, 107%; in the test with A498 renal, 69.8%. Also, the values for the growth with CCRF-CEM leukemia and in the test with MOLT-4 leukemia were 107% and 106%, respectively.
For the molecule `C#CCC1(c2ccc(F)c(F)c2)NS(=O)(=O)c2ccccc21` (stereo not given), the growth with HCT-15 colon is 103%; with HT29 colon, 82.9%; in the test on SNB-75 CNS, 99.1%; in the test with SNB-19 CNS, 108%; in the test on U251 CNS, 96.4%; in the test on PC-3 prostate, 91.8%. In addition, the growth with SK-MEL-5 melanoma was 103%; with UACC-62 melanoma, 106%; with LOX IMVI melanoma it was 98%; in the test with SK-MEL-28 melanoma, 121%; with SK-MEL-2 melanoma, 91.2%; in the test on EKVX NSCLC, 103%. Moreover, the growth with SN12C renal was 106%; with UO-31 renal, 86.4%; with TK-10 renal, 83.6%; in the test with ACHN renal, 113%; in the test with CAKI-1 renal it was 94.4%; with A498 renal, 109%. Further, the growth in the test on CCRF-CEM leukemia was 99.2%; with MOLT-4 leukemia it was 90%.
For `CCSc1nnc(Nc2ccc(C(C)C)cc2)s1`, the growth with HCT-15 colon is 48%; in the test with HT29 colon, 28.9%; in the test with SNB-75 CNS, 102%; with SNB-19 CNS it was 98.4%; in the test with U251 CNS, 66%; in the test with PC-3 prostate, 109%. Besides, the growth was 78.9% in the test on SK-MEL-5 melanoma; 78.1% with UACC-62 melanoma; 82.5% in the test with LOX IMVI melanoma; 110% in the test with SK-MEL-28 melanoma; 41.3% with SK-MEL-2 melanoma; 80.5% in the test with EKVX NSCLC. For the same molecule, the growth with SN12C renal is 76.7%; with UO-31 renal, 39.5%; in the test with TK-10 renal, 96.1%; in the test with ACHN renal, 91.1%; with CAKI-1 renal, 83.7%; in the test with A498 renal it was 111%. Besides, the growth in the test with CCRF-CEM leukemia is 70.6%; in the test on MOLT-4 leukemia it was 66.3%.
